# Assay outcomes as filed in PubChem BioAssay.
# TGFb inhibitor – blocks TGF-b signaling; HepG2 CAGA-GFP TGF-b/SMAD3 reporter, GFP fluorescence, 18 h; TGF-beta stimulated, 500 pg/mL final; Potency, µM (series often up to 46.1 µM), actives largely listed as inhibitors; actives 1.2% (n = 410,000); AID 588855; further: nearly all actives have a fitted effect of over 65% in size
#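 GFP signal (ex488/em500-530) from TGF-beta-stimulated HEPG2 CAGA-GFP cells, 500 pg/mL final, 18 h at 37 degrees C in DMEM plus 1% FBS, normalized to unstimulated and DMSO-stimulated controls.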
# DT40 TDP1 CPT – DT40-hTDP1 cell growth loss with CPT; AID 686979; actives 12% (n = 420,000); Potency, µM (doses to about 46.2 µM), most hits filed as inhibitors; chicken DT40 Tdp1-/-;hTDP1 cells + 20 nM CPT, ATP luminescence, 48 h; further: nearly all actives have a fitted effect of over 55% in size
#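 Chicken DT40 Tdp1-/- cells stably complemented with human TDP1 were seeded at 400 cells/well in medium containing 20 nM camptothecin, exposed to pin-transferred compounds, and grown at 37 °C for at least 48 hr. Viability was read as ATP luminescence.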
# HepG2 viability – counter-screen for TGF-b inhibitors: cytotoxicity in HepG2 cells | Potency, µM (titrated, usually from 46.1 µM), actives largely listed as cytotoxic | HepG2 CAGA-GFP viability, ATP luminescence, 18 h | actives 0.76% (n = 410,000)
#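 HepG2 CAGA-GFP cells (1000/well, DMEM with 1% FBS) received compound, then TGF-beta at 500 pg/mL final, and were incubated 18 hours at 37 degrees C. Viability was read by CellTiter-Glo luminescence. Media-only wells were set as complete cell-killing and DMSO as no toxicity.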
# TDP1 block – blocks human tyrosyl-DNA phosphodiesterase 1 | recombinant TDP1, AlphaScreen DNA substrate cleavage | Potency, µM (titrated, usually from 130 µM), hits mostly inhibitors | Q9NUW8 | actives 0.28% (n = 350,000) | AID 485290; further: nearly all actives have a fitted effect of over 40% in size
# Target sequence (Q9NUW8 whole entry, looked up): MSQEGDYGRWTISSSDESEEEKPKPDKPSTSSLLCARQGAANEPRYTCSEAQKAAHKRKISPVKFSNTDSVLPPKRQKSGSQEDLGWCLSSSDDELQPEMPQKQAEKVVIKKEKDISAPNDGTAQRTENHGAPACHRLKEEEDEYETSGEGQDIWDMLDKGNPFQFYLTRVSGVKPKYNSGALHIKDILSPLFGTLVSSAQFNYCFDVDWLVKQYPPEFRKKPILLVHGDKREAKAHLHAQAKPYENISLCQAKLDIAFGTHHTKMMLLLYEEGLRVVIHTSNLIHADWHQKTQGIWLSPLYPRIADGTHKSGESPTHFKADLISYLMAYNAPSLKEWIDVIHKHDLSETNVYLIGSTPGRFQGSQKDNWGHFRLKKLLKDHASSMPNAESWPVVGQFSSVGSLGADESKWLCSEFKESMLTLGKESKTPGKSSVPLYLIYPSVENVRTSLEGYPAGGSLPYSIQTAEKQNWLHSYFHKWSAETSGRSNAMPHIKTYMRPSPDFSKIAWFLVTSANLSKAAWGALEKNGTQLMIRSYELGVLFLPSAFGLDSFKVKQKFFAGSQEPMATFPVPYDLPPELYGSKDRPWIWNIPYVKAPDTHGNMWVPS
#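 E. coli-derived human Tdp1, 1 nM final. Cpd preinc 15 min RT; substrate 15 nM final, 5 min RT; AS bead mix 10 ug/ml final, 10 min RT. Signal loss = tyrosine-FITC cleavage. No-enzyme wells = max signal.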
# TDP1 cell noCPT – qHTS for Inhibitors of human tyrosyl-DNA phosphodiesterase 1 (TDP1): qHTS in cells in absence of CPT; DT40 Tdp1-/- hTDP1 cells, no CPT, ATP luminescence, 48 h; Potency, µM (series often up to 46.2 µM), hits mostly inhibitors; actives 15% (n = 420,000); further: nearly all actives have a fitted effect of over 55% in size
#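 Chicken DT40 Tdp1-/- cells stably complemented with human TDP1 were seeded at 400 cells/well with DMSO in place of 20 nM camptothecin. After compound pinning, cells grew at least 48 hr at 37 °C; viability read by CellTiter-Glo luminescence.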
# IL-1B inflam inh – blocks inflammasome-driven IL-1 beta release; THP-1 LPS/ATP IL-1B secretion, AlphaLISA, 16 h; hits give low values; activity change, % at 57.5 µM; actives 4.7% (n = 360,000); in the data active means activity change below about -50%; inconclusive means mostly about -30% to -49%
#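 Secreted IL-1B measured by AlphaLISA bead assay after 16 h compound exposure of THP-1 cells; compounds (final up to 57.5 uM) added 1 h before LPS (250 ng/mL) and ATP (1.25 mM) stimulation; lower signal means less secretion.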
# A number is an active result; . = inactive; ? = inconclusive; / = not tested or not shown; [ ] = another dose, or the depositor's remark. In the library only some 18% were active in any assay of this set; here they are far more common. Unless noted, the call rests on the fitted dose curve; in most records, active means well fitted curve in the direction sought with a large enough effect; inconclusive means small, poorly fitted or top-dose-only effect, or another doubt; inactive means no such curve, though single readings can be large; an effect the other way counts as inactive or inconclusive.
SMILES,TGFb inhibitor,DT40 TDP1 CPT,HepG2 viability,TDP1 block,TDP1 cell noCPT,IL-1B inflam inh
CS(=O)(=O)c1ccc(C(=O)OCC(=O)N2CCN(CCC3CCCCC3)CC2)cc1[N+](=O)[O-],3.98µM,/,3.16µM,/,/,/
COCCNC(=O)C1(C)CCCN(C(=O)c2ccc(-c3ccccc3)cc2)C1 (stereo unspecified),.,?,.,/,?,.
Cc1ccc(S(=O)(=O)Cn2nnnc2C(C(C)C)N2CCC(C(N)=O)CC2)cc1 (stereo unspecified),.,.,.,.,.,.
CC(NC(=O)c1ccc(OC2CCN(Cc3ccccn3)CC2)cc1)c1ccccc1 (stereo unspecified),.,?,.,.,18µM,.
COc1ccc(OC)c(CCNC(=O)c2ccc3c(c2)c(C)c(C)n3Cc2ccccc2)c1,.,16µM,.,.,?,/
O=C(CS(=O)(=O)c1cccc2nsnc12)N1CCN(c2cccc(C(F)(F)F)c2)CC1,.,8.2µM,.,.,21µM,/
CCOc1cc(/C=N/NC(=O)Cn2nc([N+](=O)[O-])cc2C)cc(Br)c1OCc1ccccc1C,.,23.1µM,.,.,?,.
O=C(c1ccc(NS(=O)(=O)c2ccccc2)cc1)N1CCOCC1,.,.,.,/,10µM,.
Cc1ccc(-n2cnc3cc(C(=O)NCc4ccccc4Cl)ccc32)c(C)c1,.,23µM,.,.,23µM,/
CCCCC1=NN(C(=O)c2cocc2C)C(O)(C(F)(F)F)C1 (stereo unspecified),.,?,.,.,?,.
COc1ccc(C2NC(=O)c3ccccc3N2)cc1COc1ccc(NC(C)=O)cc1 (stereo unspecified),/,/,/,.,/,/
Cc1cc(-c2nnc3sc(C4CCCCC4)nn23)n[nH]1,.,?,.,.,.,.
CC1=C(c2ccc(C)cc2)S(=O)(=O)NC1=NCc1ccccc1Cl,.,23.1µM,.,.,20.6µM,/
Cc1nn2c(-c3cccc(NC(=O)c4ccccc4)c3)nnc2c2ccccc12,.,4.61µM,.,.,2.91µM,/
CCCNC(=O)C1CCN(c2ccc(S(=O)(=O)N3CCOCC3)cc2Cl)CC1,?,15µM,.,.,.,.
CC(=O)n1cc([C@H]2C=C(C(=O)N3CCN(Cc4ccccc4)CC3)O[C@@H](OCc3ccc(CO)cc3)C2)c2ccccc21,?,7.3µM,.,.,7.3µM,.
C[C@@H]1CC=C[C@@H]2[C@H]1C(=O)N(Cc1ccccc1)[C@H]2c1cccc(C#Cc2ccccc2)c1,?,29.1µM,.,.,10.3µM,.
CCCCCCC(=O)Cc1cc(OC)c(OC)cc1/C=C(/C(C)=O)C(=O)OC,/,/,/,.[21 µM],/,/
CCOc1cc(N2CCOCC2)c(OCC)cc1NC(=O)CSc1nnc(N)s1,.,?,.,.,?,.
Cc1ccsc1C1C(C#N)=C(N)N(N(C)C)C2=C1C(=O)CC(C)(C)C2 (stereo unspecified),.,.,.,.,.,.
O=C(Nc1ccc(OCC(F)(F)C(F)F)c(C(F)(F)F)c1)c1ccccc1,.,23µM,.,/,23µM,?
COc1cccc(C(=O)C(C#N)=C(SC)SC)c1,?,2.59µM,10µM,.,2.31µM,.
C[C@H](CO)N1C[C@H](C)[C@H](CN(C)C(=O)Nc2ccc(F)cc2)OCc2ccccc2-c2c(n(C)c3ccccc23)C1=O,?,14.6µM,.,/,13µM,.
Cc1ccc(NC(=O)c2ccc(=O)n(CC(=O)Nc3ccccc3)n2)cc1,.,.,.,.,.,.
O=C(NNC(=O)c1ccccn1)c1ccc(OC(F)F)cc1,.,5.8µM,.,.,4.6µM,.
SMILES,TGFb inhibitor,DT40 TDP1 CPT,HepG2 viability,TDP1 block,TDP1 cell noCPT,IL-1B inflam inh
Cc1cc(C)n(CCc2nc3c4ccccc4nc(SCc4ccc(F)cc4)n3n2)n1,.,.,.,.,.,/
COc1cccc(C(=O)Nc2ccccc2-c2nc3ccccc3s2)c1,.,.,.,.,?,/
O=C(Nc1ncc(Cc2ccc(Cl)cc2)s1)c1ccc2c(c1)CC(c1ccccc1)OC2=O (stereo unspecified),.,4.61µM,.,.,7.31µM,/
CCC(C)N(C(=O)Cn1c(=O)cnc2ccccc21)C1CCS(=O)(=O)C1 (stereo unspecified),.,.,.,.,.,.
C=CCNc1nc(Nc2ccc(OC)cc2OC)nc(OCC)n1,.,16.4µM,.,.,?,.
O=C(c1ccccc1)N1CCCc2ccccc21,.,.,.,.,?,.
COc1ccc(N2CC(NC(=O)c3ccc(S(=O)(=O)N4CCOCC4)cc3)CC2=O)cc1 (stereo unspecified),.,.,.,.,?,/
COC(=O)Cn1c(=NC(=O)c2cc(-c3cccs3)nc3ccccc23)sc2cc(S(N)(=O)=O)ccc21,?,?,.,.,9.2µM,.
Cc1ccc(C(=O)C(C)OC(=O)C2CCN(c3ccc(C(F)(F)F)cn3)CC2)cc1C (stereo unspecified),.,?,.,/,?,.
C=CCc1c(OC)ccc2c1c(S(=O)(=O)c1ccc(C)cc1)cn2COC,.,.,.,/,?,.
C[C@@H]1C[C@@H]2[C@H]3CCC4=CC(=O)C=C[C@]4(C)[C@]3(F)[C@@H](O)C[C@]2(C)[C@@]1(O)C(=O)CO,/,/,/,.[21 µM],/,/
COCCOC(=O)c1c(N)n(CCCN2CCOCC2)c2nc3ccccc3nc12,.,.,.,.,.,.
O=C(CCSc1ccccc1)Nc1nc2c(s1)CCCC2,.,?,.,.,10µM,.
C=CS(=O)(=O)O,/,.,/,/,.,/
C=CCOc1ccc(Br)cc1CNCC,.,.,.,.,.,.
COc1cc(CN2C[C@@H](CO)O[C@@H](n3cnc4c(NCc5ccc(F)cc5)ncnc43)C2)cc(OC)c1OC,.,16µM,.,/,?,-69
OC[C@H]1NC[C@@H](O)[C@@H](O)[C@@H]1O,/,/,/,.,/,/
Cc1ccc(NC(=O)c2cc([N+](=O)[O-])ccc2NCc2cccnc2)cc1Cl,?,?,.,.,?,-54
COc1cc(OC)c(NC(=O)Nc2cc(C)on2)cc1Cl,/,/,/,.,/,/
Nc1[nH]c(=O)[nH]c(=O)c1N=Cc1ccccc1,.,?,.,/,.,.
CC1CCN(CCCNC(=O)c2cc3c(=O)n(C)c4ccccc4c3n2C)CC1,.,23µM,.,.,33µM,-66
